Laboratory results as given in paper PMC4336329 (PLoS ONE, 2015).
The campaign covered roughly 310,000 compounds. About 14,000 (4.5%) showed an effect of 50% or more. Effects have a minus sign here. For the sample, strong results were picked, then their nearest neighbours and some compounds at random.

Molecular target: human ether-à-go-go-related gene (hERG) potassium channel (human, UniProt Q12809)
Test: primary screen, population patch clamp on CHO cells stably expressing hERG; higher = less effect of the substance
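Also: peak tail current of the secondary pulse compared with the same well before compound.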

Chain of human ether-à-go-go-related gene (hERG) potassium channel (Q12809 whole entry, looked up): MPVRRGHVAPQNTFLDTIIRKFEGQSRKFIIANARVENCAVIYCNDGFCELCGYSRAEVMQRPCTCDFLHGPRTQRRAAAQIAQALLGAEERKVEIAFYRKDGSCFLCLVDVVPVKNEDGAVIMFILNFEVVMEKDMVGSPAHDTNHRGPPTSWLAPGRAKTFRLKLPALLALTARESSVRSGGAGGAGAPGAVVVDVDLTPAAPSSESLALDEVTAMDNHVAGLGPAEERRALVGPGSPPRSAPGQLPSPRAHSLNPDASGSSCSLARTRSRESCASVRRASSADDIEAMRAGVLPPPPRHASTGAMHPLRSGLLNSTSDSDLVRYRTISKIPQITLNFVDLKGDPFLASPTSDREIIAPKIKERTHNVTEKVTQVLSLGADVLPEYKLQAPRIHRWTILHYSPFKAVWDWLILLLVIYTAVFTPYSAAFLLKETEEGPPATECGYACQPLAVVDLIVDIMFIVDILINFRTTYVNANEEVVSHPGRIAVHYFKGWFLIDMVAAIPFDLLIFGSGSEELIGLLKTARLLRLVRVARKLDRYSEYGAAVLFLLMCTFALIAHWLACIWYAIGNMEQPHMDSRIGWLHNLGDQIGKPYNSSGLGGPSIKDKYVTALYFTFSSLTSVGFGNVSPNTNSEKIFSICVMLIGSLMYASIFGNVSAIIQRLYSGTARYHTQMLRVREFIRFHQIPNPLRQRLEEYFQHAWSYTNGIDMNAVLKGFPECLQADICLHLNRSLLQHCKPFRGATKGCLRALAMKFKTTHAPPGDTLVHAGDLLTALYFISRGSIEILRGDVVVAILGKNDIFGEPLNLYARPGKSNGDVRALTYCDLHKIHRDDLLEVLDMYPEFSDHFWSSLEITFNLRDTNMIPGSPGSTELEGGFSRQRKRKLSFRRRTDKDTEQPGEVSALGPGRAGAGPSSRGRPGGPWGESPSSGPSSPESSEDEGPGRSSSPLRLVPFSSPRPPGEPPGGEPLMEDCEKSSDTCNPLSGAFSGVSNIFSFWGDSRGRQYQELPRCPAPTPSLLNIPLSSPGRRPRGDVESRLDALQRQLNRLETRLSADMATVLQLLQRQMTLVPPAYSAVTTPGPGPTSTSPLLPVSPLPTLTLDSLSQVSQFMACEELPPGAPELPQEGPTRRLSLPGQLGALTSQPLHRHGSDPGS

Going from Cn1c(=O)[nH]c(=O)c2c1nc(CN1CCN(c3ccccc3F)CC1)n2CCCc1ccccc1 to COc1ccccc1N1CCN(Cc2c(F)cccc2F)CC1, the “hERG current change (%, negative = inhibition) at 10uM” value rises from -33.7% to -18%.

First: Cc1ccc(NC(=O)C2(c3ccccc3)CCOCC2)cc1
Second: O=C(O)c1ccc(NC(=O)C2(c3ccccc3)CCOCC2)cc1
The “hERG current change (%, negative = inhibition) at 10uM” value of the first is higher: 9.1% for the first, -5.57% for the second.

Compared with O=C(Nc1ccc([N+](=O)[O-])cc1)C1(c2ccccc2)CCOCC1, Cc1noc(NS(=O)(=O)c2ccc(N3CC(O)=C(c4ccccc4)C3=N)cc2)c1C is higher in “hERG current change (%, negative = inhibition) at 10uM” value: -69.1% for the first, 20.5% for the second.

Going from COc1ccc(C(=O)NCc2nnc(SCC(=O)N3CCCCC3)o2)cc1 to COc1ccc(-c2nnn(Cc3nc(N)nc(N4CCCCC4)n3)n2)cc1, the “hERG current change (%, negative = inhibition) at 10uM” value falls from 29.8% to -9.06%.

Compared with C/C(=C\c1cc(C(=O)O)c(C)o1)CO, COc1cccc2cc(C(C)=O)oc12 is higher in “hERG current change (%, negative = inhibition) at 10uM” value: 12.9% for the first, 15.5% for the second.

First: Cn1c(SCc2cnc(-c3ccccc3)s2)nnc1C1COc2ccccc2O1 (stereo not drawn)
Second: Cn1c(SCC(=O)c2ccccc2)nnc1C1COc2ccccc2O1 (stereo not drawn)
The “hERG current change (%, negative = inhibition) at 10uM” value of the first is higher: -1.06% for the first, -11.9% for the second.

Compared with Cc1occc1-c1nnc(SCc2cc(=O)n3cc(Br)ccc3n2)n1C, Cn1c(SCc2cc(=O)n3cc(Br)ccc3n2)nnc1C1COc2ccccc2O1 (stereo not drawn) is lower in “hERG current change (%, negative = inhibition) at 10uM” value: -47.7% for the first, -72% for the second.

Going from Cn1c(SCc2nnc(-c3ccc(F)cc3)o2)nnc1C1COc2ccccc2O1 (stereo not drawn) to COc1ccccc1N1CCN(Cc2nc(-c3ccc(F)cc3)oc2C)CC1, the “hERG current change (%, negative = inhibition) at 10uM” value falls from -60.9% to -65.9%.

Compared with O=C(OCc1cc(=O)n2cc(Br)ccc2n1)C1COc2ccccc2O1 (stereo not drawn), C/C(=N\NC(=O)c1nc2ccccn2c1C)c1ccc2c(c1)OCO2 is lower in “hERG current change (%, negative = inhibition) at 10uM” value: -15.5% for the first, -18.5% for the second.

First: CN(C(=O)COC(=O)c1nc(Cl)ccc1Cl)c1ccccc1
Second: Br.N=c1n(CC(=O)O)c2ccccc2n1Cc1ccccc1Cl
The “hERG current change (%, negative = inhibition) at 10uM” value of the first is higher: 17.6% for the first, 0.122% for the second.

Going from Cc1ccc(OC(=O)CCC(=O)Nc2ccc(C(N)=O)cc2)cc1 to COc1ccc(CCCc2nnc(SCC(=O)Nc3ccc(OC)cc3)o2)cc1, the “hERG current change (%, negative = inhibition) at 10uM” value falls from 18.2% to 17.7%.

Going from COc1cccc(/C=C/c2ccc3cccc(O)c3n2)c1 to C/C(=N\NC(=O)c1ccc(O)cc1)c1cc2ccccc2o1, the “hERG current change (%, negative = inhibition) at 10uM” value falls from 14.8% to -50.3%.

First: Cc1cc(C)n(-c2nc(NC(C)(C)C)nc(NC(C)(C)C)n2)n1
Second: Cc1cc(C)nc(N2Cc3ccccc3C2=N)n1
The “hERG current change (%, negative = inhibition) at 10uM” value of the first is higher: -6.46% for the first, -56% for the second.

Compared with N#CCC(=O)NNc1c([N+](=O)[O-])cc(C(F)(F)F)cc1[N+](=O)[O-], COc1cc(CC(=O)OCC(=O)Nc2cc([N+](=O)[O-])ccc2F)cc(OC)c1OC is lower in “hERG current change (%, negative = inhibition) at 10uM” value: 28.8% for the first, -38.9% for the second.

Compared with COc1ccccc1CN1CCN(S(=O)(=O)c2ccc(C)cc2)CC1, COc1ccccc1CN1CCN(Cc2nc(-c3ccc(C)cc3)oc2C)CC1 is lower in “hERG current change (%, negative = inhibition) at 10uM” value: -19% for the first, -58.8% for the second.

Compared with COc1cc(-c2nc(CN3CCN(c4ncccn4)CC3)c(C)o2)ccc1F, COc1ccc(-c2nc(CN3CCN(Cc4ccccc4)CC3)c(C)o2)cc1 is lower in “hERG current change (%, negative = inhibition) at 10uM” value: -9.65% for the first, -42.2% for the second.

First: Cc1cc(C)cc(C(=O)OCC(=O)N2CCCC2)c1
Second: CCOC(=O)c1c(C)c(C(=O)Nc2ccc(N(C)C)cc2)c(C)n1CC
The “hERG current change (%, negative = inhibition) at 10uM” value of the first is higher: 9.79% for the first, -1.83% for the second.

Going from COC(=O)c1sccc1-c1ccc(C(N)=O)o1 to COc1cccc2cc(/C(C)=N/NC(=O)c3ccco3)oc12, the “hERG current change (%, negative = inhibition) at 10uM” value falls from 7.97% to -52.2%.

First: Br.Cc1ccc(N2Cc3ccccc3C2=N)cc1[N+](=O)[O-]
Second: N=C1c2ccccc2CN1c1ncccn1
The “hERG current change (%, negative = inhibition) at 10uM” value of the first is higher: -4.21% for the first, -10.6% for the second.

First: COc1ccccc1CN=c1c([N+](=O)[O-])nn(-c2ccc3c(c2)OCCO3)n1O
Second: CS(=O)(=O)N(CC(=O)Nc1ccccc1C(=O)NCc1ccco1)c1ccc2c(c1)OCCO2
The “hERG current change (%, negative = inhibition) at 10uM” value of the first is lower: -7.21% for the first, -5.03% for the second.

Compared with COc1ccc([N+](=O)[O-])cc1NC(=O)COC(=O)Cc1cc(OC)c(OC)c(OC)c1, COc1cc(CC(=O)OCC(=O)Nc2cc([N+](=O)[O-])ccc2Cl)cc(OC)c1OC is lower in “hERG current change (%, negative = inhibition) at 10uM” value: -17.8% for the first, -50% for the second.

First: Cc1cc(NC(=O)CCC(=O)N(Cc2ccco2)C(C(=O)NC2CCCCC2)c2cccs2)no1 (stereo not drawn)
Second: Cc1ccc2nc(Cl)c(CN(C(=O)c3cnccn3)C3CCCCC3)cc2c1
The “hERG current change (%, negative = inhibition) at 10uM” value of the first is higher: -20.9% for the first, -24.7% for the second.

Going from COc1cccc(/C(O)=C2/C(=O)C(=O)N(Cc3ccco3)C2c2ccncc2)c1 (stereo not drawn) to COc1cccc(CC2(CO)CCN(Cc3cccn3-c3cccnc3)CC2)c1, the “hERG current change (%, negative = inhibition) at 10uM” value falls from 15.2% to -47.7%.

Compared with CC(=O)Nc1ccc(NC(=O)C(C)OC(=O)CNC(=O)c2sc3ccccc3c2Cl)cc1 (stereo not drawn), O=C(Cn1nc(-c2ccccc2)ccc1=O)Nc1cccc(NC(=O)c2ccccn2)c1 is lower in “hERG current change (%, negative = inhibition) at 10uM” value: 18.6% for the first, -0.657% for the second.

Going from CN(C)CCCN1C(=O)c2cccc3c(Br)ccc(c23)C1=O to CN(C)CCCN1C(=O)c2cccc3c([N+](=O)[O-])ccc(c23)C1=O, the “hERG current change (%, negative = inhibition) at 10uM” value rises from -66.4% to -27.7%.

First: CN(C)CCCN1C(=O)c2cccc3cccc(c23)C1=O
Second: CCOc1ccc2ccccc2c1/C=N\NC(=O)OC
The “hERG current change (%, negative = inhibition) at 10uM” value of the first is lower: -16% for the first, 12.7% for the second.

First: COc1ccc2c(c1OC)C(=O)OC2Nc1nc(-c2ccccc2)cs1 (stereo not drawn)
Second: CCCOc1cccc(-c2cc(C(=O)N/N=C/c3ccccn3)c3ccccc3n2)c1
The “hERG current change (%, negative = inhibition) at 10uM” value of the first is higher: 8.12% for the first, 0.224% for the second.

Compared with COCCCn1cnc2c(c1=O)c1nc3ccccc3nc1n2-c1ccc(C)cc1, COCCCn1cnc2c(c1=O)c1nc3ccccc3nc1n2-c1ccccc1 is lower in “hERG current change (%, negative = inhibition) at 10uM” value: -37% for the first, -56.6% for the second.

Compared with CCOCCCn1cnc2c(c1=O)c1nc3ccccc3nc1n2-c1ccccc1, Br.Cc1ccccc1Cn1c(=N)n(CC(=O)c2ccco2)c2ccccc21 is lower in “hERG current change (%, negative = inhibition) at 10uM” value: -30.6% for the first, -65% for the second.

Compared with CCCCn1c(SCC(=O)NNC(=O)c2ccco2)nnc1-c1ccco1, Br.CCCCn1c(=N)n(CC(=O)c2ccco2)c2ccccc21 is lower in “hERG current change (%, negative = inhibition) at 10uM” value: 4% for the first, -41.8% for the second.

Going from CCn1c(=O)c2c(nc(SCC(=O)NCC3CCCO3)n2C)n(C)c1=O (stereo not drawn) to CCCCN(C(=O)c1cc(CC)c(C)s1)c1c(N)n(CCC)c(=O)[nH]c1=O, the “hERG current change (%, negative = inhibition) at 10uM” value falls from -0.794% to -20.8%.

First: Nc1nc(Cn2nnc(-c3ccccc3Cl)n2)nc(N2CCOCC2)n1
Second: Nc1nc(Cn2nnc(-c3ccccc3F)n2)nc(N2CCOCC2)n1
The “hERG current change (%, negative = inhibition) at 10uM” value of the first is higher: -54.4% for the first, -73.4% for the second.

First: Clc1ccc(Cn2nnc(-c3ccc(N4CCOCC4)cc3)n2)cc1
Second: COc1ccc(-c2nnn(Cc3nc(N)nc(N4CCOCC4)n3)n2)cc1OC
The “hERG current change (%, negative = inhibition) at 10uM” value of the first is higher: 4.16% for the first, -0.202% for the second.

Compared with Nc1nc(CSCc2ccccc2)nc(N2CCOCC2)n1, O=C(c1cnsn1)N1CCC(CO)(Cc2cccc(F)c2)CC1 is higher in “hERG current change (%, negative = inhibition) at 10uM” value: -10.2% for the first, 10.8% for the second.

First: CCCCN(C(=O)NC(=O)Nc1ccccc1OC)S(C)(=O)=O
Second: COCCCNC(=O)c1cc(C(=O)c2ccccc2Br)c[nH]1
The “hERG current change (%, negative = inhibition) at 10uM” value of the first is lower: -2.42% for the first, 15.1% for the second.

First: CCCCCCCCN1C(=O)N(C)C(N(O)C(=O)NC)C1(C)C (stereo not drawn)
Second: Br.CCCCCCCn1c(=N)n(CC(=O)c2ccco2)c2ccccc21
The “hERG current change (%, negative = inhibition) at 10uM” value of the first is higher: 8.37% for the first, -70.6% for the second.

Compared with Cc1cc(C(F)(F)F)n2ncc(-c3cccc(Br)c3)c2n1, CS(=O)(=O)c1ccccc1-c1nc(-c2cc(C(F)(F)F)cc(C(F)(F)F)c2)no1 is lower in “hERG current change (%, negative = inhibition) at 10uM” value: 22.6% for the first, 4.06% for the second.

Going from COc1ccc(CCNC(=O)c2cccc(S(=O)(=O)NC(C)c3ccccc3)c2)cc1 (stereo not drawn) to COc1ccc(CC2(CO)CCN(S(=O)(=O)c3cccc4cccnc34)CC2)cc1, the “hERG current change (%, negative = inhibition) at 10uM” value falls from 6.04% to -5.13%.

Going from COc1ccc(Cl)cc1NC(=O)c1ocnc1C to C/C(=N\NC(=O)c1nc2ccccn2c1C)c1ccco1, the “hERG current change (%, negative = inhibition) at 10uM” value falls from 10.1% to -1.34%.

Compared with Br.CCn1c(=N)n(CC(=O)c2ccco2)c2ccccc21, CCCn1c(N)[n+](CC(=O)c2ccco2)c2ccccc21.[Br-] is lower in “hERG current change (%, negative = inhibition) at 10uM” value: -3.75% for the first, -11.1% for the second.

Compared with CCOC(=O)C(C)Oc1cccc2c(=O)n(CC(=O)NCc3ccc(F)cc3)ccc12 (stereo not drawn), O=C(OC(C(=O)NCc1ccc2c(c1)OCO2)c1ccccc1F)c1ccco1 (stereo not drawn) is lower in “hERG current change (%, negative = inhibition) at 10uM” value: -4.43% for the first, -31.1% for the second.

Compared with C/C(=N\NC(=O)c1ccncc1)c1cc2ccccc2o1, C/C(=N\NC(=O)c1ccco1)c1cc2ccccc2o1 is higher in “hERG current change (%, negative = inhibition) at 10uM” value: -20.5% for the first, -9.09% for the second.

Compared with C/C(=N\NC(=O)c1nc2ccccn2c1C)c1cc2ccccc2o1, C/C(=N\NC(=O)c1cc2ccccc2cc1O)c1cc2ccccc2o1 is higher in “hERG current change (%, negative = inhibition) at 10uM” value: -63% for the first, 6.05% for the second.

First: Cc1ccc(Nc2ncc3c(n2)CC(C)CC3=O)c(C)c1 (stereo not drawn)
Second: COc1ccc(CC2(CO)CCN(Cc3cnn(C)c3C)CC2)cc1
The “hERG current change (%, negative = inhibition) at 10uM” value of the first is higher: 0.876% for the first, -21.6% for the second.

Compared with COc1cccc(CN2CCNC(=O)C2CC(=O)N(C)CCC2CCOCC2)c1 (stereo not drawn), COc1cc(CN2CCN(Cc3cccc(OC)c3OC)CC2)cc(OC)c1 is lower in “hERG current change (%, negative = inhibition) at 10uM” value: 8.75% for the first, -34.2% for the second.

First: COc1ccc(CC2(CO)CCN(Cc3cccc4nccnc34)CC2)cc1
Second: OCC1(Cc2cccc(F)c2)CCN(Cc2cccc3nccnc23)CC1
The “hERG current change (%, negative = inhibition) at 10uM” value of the first is lower: -70.9% for the first, -59.8% for the second.

Compared with O=S(=O)(c1cccc(F)c1)N1CCC(CO)(Cc2cccc(F)c2)CC1, COc1ccc(CC2(CO)CCN(Cc3cccc(OC)c3OC)CC2)cc1 is lower in “hERG current change (%, negative = inhibition) at 10uM” value: -18.2% for the first, -60.5% for the second.

Going from COc1ccc(CC2(CO)CCN(Cc3cccn3-c3ccccn3)CC2)cc1 to CCCn1ncc(CN2CCC(CO)(Cc3ccc(OC)cc3)CC2)c1C, the “hERG current change (%, negative = inhibition) at 10uM” value rises from -75.4% to -41.9%.
